# From PubChem BioAssay AID2546 (National Center for Advancing Translational Sciences (NCATS), 2010)
# Among all 310,000 compounds or so, about 11,000 (3.5%) were called active. About 8% were inconclusive and are not listed. The call rests on the fitted dose curve; in most records, active means well fitted inhibition curve with a large enough effect; inconclusive means small, poorly fitted or top-dose-only effect, or effect the other way; inactive means flat fitted curve, though single readings scatter. The entries come from a sample that favours actives as a whole.
# Assay: VP16 counterscreen qHTS for inhibitors of ROR gamma transcriptional activity;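 further: Gal4-VP16 expression switched on by copper sulfate through the metallothionein promoter; nearly all actives have a fitted effect of over 50% in size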
# Settings: Drosophila S2 Gal4-VP16 UAS-luciferase, luminescence, 20 h; series mostly up to 53.6 µM; activity, negative = inhibition: at the top concentration
# From the text: NIH Molecular Libraries Probe Production Network [MLPCN]
# NIH Chemical Genomics Center [NCGC]
# Assay Provider: Dan Littman, New York University
# The retinoic acid-related orphan receptor (ROR) gamma is a transcription factor that has a central role in the differentiation of Th17 cells, a subset of T helper cells that secrete the inflammatory cytokines IL-17, IL-17F, and IL-22. Th17 cells have been implicated in graft versus host disease, autoimmune disease and asthma. ROR gamma is induced in naive T helper cells in the presence of TGF-beta combined with IL-6, IL-21, or IL-23, and thereafter directs the expression of the Th17 lineage cytokines. To identify nonspecific inhibitors, a Drosophila Schneider cell line was stably transfected with two vectors: a gene expressing a fusion of the Gal4 DNA binding domain and VP16 transactivation domain under the control of the metallothionine promoter and a Photinus luciferase reporter regulated by the Gal4 binding site enhancer, UAS. […] Small molecule inhibitors that inhibit components common to the RORgt and VP16 assays, such as the Gal4 DNA binding domain or the UAS luciferase reporter, will be active in both assays and thus scored as nonspecific.
# For screening, 600 cells in 4 uL/well were dispensed into white solid 1536-well plates (Grenier) using a solenoid-based dispenser. Following transfer of 23 nL compound or DMSO vehicle by a pin tool, the plates were incubated 1 hr at ambient temperature, and 1 uL/well copper sulfate (700 uM final concentration) was added. The plates were centrifuged 15 s at 1000 RPM and incubated 20 hr at ambient temperature. After addition of 1.5 uL Photinus luciferase detection reagent, the plates were incubated 10 min at ambient temperature and then read by a ViewLux (Perkin Elmer) to detect luminescence.
# On the % scale 0 is the no-effect control and ±100 the full control effect; potency means the concentration at half of the fitted maximal effect.
SMILES,"activity, negative = inhibition",Potency
CC(=O)Nc1ccc(NC(=O)CN2C(=O)COc3ccc(S(=O)(=O)N4CCCCC4)cc32)cc1,-2.53% (inactive),–
COc1ccc(-c2[nH]ncc2/C=N/NC(=O)c2cc(Br)ccc2O)c(OC)c1,–,0.891 µM (active)
CCS(=O)(=O)N1Cc2ccccc2CC1C(=O)Nc1nc2ccc(F)cc2s1 (stereo unspecified),–,11.2 µM (active)
COc1ccc(-c2cc(C(F)(F)F)nc(SCC(=O)Nc3ccc4c(c3)OCO4)n2)cc1OC,-26.3% (inactive),–
Cc1ccc(-c2ccc(=O)n(Cc3ccc(F)cc3Cl)n2)cc1,-19% (inactive),–
CN(Cc1ccccc1Cl)C(=O)C1CCC(=O)N(CCc2cccc(F)c2)C1 (stereo unspecified),-0.0132% (inactive),–
Cc1ccc(CS(=O)(=O)c2ncc(Cl)c(C(=O)Nc3nnc(C)s3)n2)cc1,–,6.31 µM (active)
CCc1ccccc1NC(=O)c1ccc2snnc2c1,1.19% (inactive),–
C[C@H](NC(=O)[C@@H]1Cc2ccccc2CN1C(=O)OC(C)(C)C)C(=O)NC1CCCC1,-1.53% (inactive),–
CC(C)C[C@@H](COc1ccccc1)N1CCN(CC(C)C)CCC1=O,-0.104% (inactive),–
COc1ccc(NC(=O)CCCN2C(=O)C(c3ccccc3)Oc3cccnc32)cc1 (stereo unspecified),0.496% (inactive),–
COc1ccc(CC(=O)N/N=C/c2cc([N+](=O)[O-])cc(Br)c2O)cc1,–,3.16 µM (active)
C=CCn1c(-c2ccc3[nH]c(C)c(C)c3c2)n[nH]c1=S,–,12.6 µM (active)
COc1cccc2c(C)c(C(=O)O)[nH]c12,–,10 µM (active)
CC(=O)Nc1ccc(C(=O)N(C2=NC(C)CS2)c2ccc(Cl)cc2)cc1 (stereo unspecified),3.56% (inactive),–
COc1ccc2[nH]c(=O)c(CN(Cc3cccnc3)S(=O)(=O)c3ccccc3F)cc2c1,-3.02% (inactive),–
COc1ccccc1/C=N\Nc1cc(C)nc(-n2nc(C)cc2C)n1,–,0.355 µM (active)
C#CC(CCN1CCCCC1)(OC)c1ccccc1 (stereo unspecified),-3.36% (inactive),–
COc1ccc(CC(=O)NCC(=O)N/N=C/c2cc(Br)ccc2OC)cc1,-1.29% (inactive),–
O=c1[nH]cccc1-c1nc2ccccc2n1Cc1ccc(Cl)cc1,-21.2% (inactive),–
O=C(NCc1ccco1)c1cccn2c(=O)c3c4c(sc3nc12)CCCC4,–,11.2 µM (active)
Cc1ccc(CN2CCC(n3nccc3NC(=O)CCCc3ccccc3)CC2)o1,-18.3% (inactive),–

SMILES,"activity, negative = inhibition",Potency
CSCc1nnc(NC(=O)c2ccc(S(=O)(=O)N3CCCCC3C)cc2)o1 (stereo unspecified),–,1.41 µM (active)
COc1ccc(NC(=O)C/C(C)=N/NC(=O)c2cnccn2)cc1Cl,21.2% (inactive),–
CS(=O)(=O)N1CCc2cc(C(=O)Nc3ccccc3Br)ccc21,24.9% (inactive),–
COC(=O)CN1C(=O)C(C)(C)Oc2ccc(C(=O)Nc3cccc(OC)c3)cc21,3.12% (inactive),–
Cc1cccc(S(=O)(=O)N2CN(CC3CCCO3)c3nc4ccccc4nc32)c1 (stereo unspecified),5.1% (inactive),–
O=C(Nc1cccc(Cl)c1Cl)c1ccccc1NC(=O)C1CC=CCC1C(=O)O (stereo unspecified),-0.224% (inactive),–
Cc1ccnc(NS(=O)(=O)c2ccc(NC(=O)c3ccc(S(=O)(=O)N4CCOCC4)cc3)cc2)n1,-1.2% (inactive),–
O=C(N/N=C/c1sc(N2CCCCC2)nc1-c1cccs1)c1cccnc1,–,10 µM (active)
C/C(=N\NC(=O)Cc1ccc(F)cc1)c1ccc(F)cc1,-9.44% (inactive),–
O=S1(=O)CCO[C@H]2Cc3ccccc3[C@H]2N1Cc1ccccc1,-5.04% (inactive),–
N#C/C(=C(/O)COC(=O)COc1ccc(Cl)cc1)c1nc2ccccc2[nH]1,–,12.6 µM (active)
O=C(c1ccccc1)N1CCN(C(=O)c2cc3nc(-c4ccccc4)cc(C(F)(F)F)n3n2)CC1,-8.68% (inactive),–
Cc1nn(C)cc1C(=O)Nc1ccccc1Br,-0.656% (inactive),–
CC(NC(=O)C(=O)NN=C1CCC(C(C)(C)C)CC1)c1ccccc1 (stereo unspecified),2.98% (inactive),–
CCC(=O)N(CCc1ccccc1)Cc1cc2cc(C)ccc2[nH]c1=O,-0.886% (inactive),–
COC(=O)[C@H](C)NC(=O)Nc1ccc(OC(F)(F)F)cc1,5.72% (inactive),–
COc1cc(CNCc2ccc3c(c2)OCO3)c([N+](=O)[O-])cc1OC,11.9% (inactive),–
Cc1cccnc1CCNC(=O)C1CCC(=O)N(Cc2cccc(F)c2)C1 (stereo unspecified),-1.61% (inactive),–
C=CCn1c(SCC(=O)NC)nnc1C12CC3CC(CC(C3)C1)C2,0.249% (inactive),–
COc1ccc(-c2cc(=O)oc3cc(OC(C)C(=O)Nc4ccc(CN5CCOCC5)cc4)ccc23)cc1 (stereo unspecified),-8.27% (inactive),–
Cc1cc(C)cc(NS(=O)(=O)Cc2ccccc2)c1,5.47% (inactive),–
Nc1nnn(CC(=O)N/N=C/c2ccc(O)cc2)n1,1.16% (inactive),–

SMILES,"activity, negative = inhibition",Potency
COc1ccccc1NC(=O)c1ccc(C)s1,6.7% (inactive),–
CS(=O)(=O)N(CC(=O)N1CCOCC1)c1cccc(Cl)c1Cl,0.519% (inactive),–
Cc1csc(NC(=O)NC2(C(F)(F)F)Oc3ccccc3O2)n1,1.3% (inactive),–
Cc1cc(N/N=C/c2ccccc2F)c2ccccc2n1,21.9% (inactive),–
CC(=O)c1c(C)[nH]c(=S)c(C#N)c1-c1ccc(F)cc1,-8.92% (inactive),–
COc1cccc(CC(=O)Nc2nc(-c3ccc(OC)c(OC)c3)cs2)c1,4.05% (inactive),–
CCC1CCCCN1C(=O)CSc1nc2c(c(=O)n1C)SC(C)C2 (stereo unspecified),20% (inactive),–
CCCCNC(=S)NNC(=O)c1cc(C)on1,–,11.2 µM (active)
CS(=O)(=O)c1sc(C(=O)NC(=S)Nc2ccc(OC(F)(F)F)cc2)c2c1C=CCC2,–,11.2 µM (active)
CC1=C(C(N)=O)C(c2ccc(Br)cc2)n2ncnc2N1 (stereo unspecified),12.9% (inactive),–
COc1cc(C(=O)NC(=S)NCc2ccco2)cc(OC)c1OC,–,6.31 µM (active)
COc1ccc(CC(=O)N[C@@H](CCSC)c2nc3ccccc3[nH]2)cc1,-4.35% (inactive),–
O=C(NCCc1cccc(F)c1)C1CCCN(c2nc3ccccc3s2)C1 (stereo unspecified),21.4% (inactive),–
COC(=O)c1c(NC(=O)c2ccc(S(=O)(=O)N3CCOCC3)cc2)sc2c1CCN(C(C)C)C2,-1.8% (inactive),–
COc1ccc(-c2cn3ccc(C)cc3n2)cc1,–,5.01 µM (active)
COc1cccc(N(CC(=O)NC2CCCCCC2)S(=O)(=O)c2ccccc2)c1,-3.26% (inactive),–
COc1ccccc1N1CCN(C(=O)CCS(=O)(=O)c2ccc3c(c2)NC(=O)C(C)S3)CC1 (stereo unspecified),-26.4% (inactive),–
Cc1ccc(C(=O)COC(=O)CCN2C(=O)C3C4CCC(C4)C3C2=O)cc1C (stereo unspecified),6.49% (inactive),–
O=C(c1ccc2nc(N3CCOCC3)sc2c1)N1CCN(c2ccc(Cl)cc2)CC1,-4.01% (inactive),–
O=C(Nc1ccc(Sc2ccc(Br)cc2)cc1)c1ccco1,–,2.82 µM (active)
CCOC(=O)C1(Cc2ccccc2C)CCCN(C(=O)CN2C(=O)CSC2=O)C1 (stereo unspecified),-7.58% (inactive),–
CC(C)(C)NS(=O)(=O)c1ccc(NC(=O)C2CCCO2)cc1 (stereo unspecified),-3.37% (inactive),–

SMILES,"activity, negative = inhibition",Potency
CCCC(C)c1nnc(NC(=O)C2CC(=O)N(c3ccc(OCC)cc3)C2)s1 (stereo unspecified),4.36% (inactive),–
O=S(=O)(Nc1ccccn1)c1ccc(Oc2ccccc2)cc1,3.87% (inactive),–
CCn1c(NCCc2ccc(OC)c(OC)c2)nc2c1c(=O)n(C)c(=O)n2C,-6.82% (inactive),–
Cc1ccc(NC(=O)c2cc(-c3ccccc3O)n[nH]2)cc1C,-8.32% (inactive),–
FC(F)(F)c1nc2ccccc2nc1N/N=C/c1ccc(Cl)cc1,–,10 µM (active)
C#CC(C)(C)NC(=O)c1cnc(-c2ccccc2)nc1-c1ccccc1,-20.7% (inactive),–
CC(C)c1nc2cc(C(=O)NC(C)c3cnn(C)c3)ccc2o1 (stereo unspecified),25.6% (inactive),–
O=C(NCCOc1cccnc1)c1ccc(OC2CCN(Cc3ccccn3)CC2)cc1,-2.29% (inactive),–
CCOC(=O)c1ccc(NC(=O)c2nc[nH]c2C(=O)NCc2ccccc2)cc1,–,5.62 µM (active)
CSCCC(NC(=O)c1cc([N+](=O)[O-])cc([N+](=O)[O-])c1)c1nc2ccccc2[nH]1 (stereo unspecified),–,25.1 µM (active)
COc1ccc(-c2nc3ccccc3c(=O)n2CCc2ccc(O)cc2)cc1,4.13% (inactive),–
CN1C(=O)CN2CCc3ccccc3C2c2cc(Cl)ccc21 (stereo unspecified),-3.01% (inactive),–
CCOC(=O)N1CCC(N2Cc3cccc(C(=O)Nc4ccc(S(=O)(=O)N(CC)CC)cc4)c3C2=O)CC1,-6.58% (inactive),–
O=C(Nc1nc(-c2cccnc2)cs1)c1ccccc1F,5.72% (inactive),–
Cc1ccc(C(=O)Nc2nnc(-c3cccs3)s2)cc1C,19.6% (inactive),–
COc1ccccc1C(=O)N1CC2(C)CC1CC(C)(C)C2 (stereo unspecified),-3.63% (inactive),–
COc1cccc(-c2nnc(NC(=O)c3ccc(S(=O)(=O)N(CC(C)C)CC(C)C)cc3)o2)c1,–,0.355 µM (active)
CCOC(=O)c1c(C)nc(-c2ccccc2)nc1NC(=O)C(C)C,17% (inactive),–
C=C(C)COc1ccc(-c2n[nH]c(C)c2-c2ccccc2)c(O)c1,–,3.16 µM (active)
CCCn1c(C(C)Nc2nc(-c3ccc(C)cc3)cs2)nc2cc(Cl)c(N3CCCCC3)cc21 (stereo unspecified),-9.71% (inactive),–
CCCCn1c(N)c(N(CCOC)C(=O)c2oc3ccc(OC)cc3c2C)c(=O)[nH]c1=O,12.1% (inactive),–
CSc1ncccc1C(=O)Nc1ccc(C)cn1,3.04% (inactive),–

SMILES,"activity, negative = inhibition",Potency
COc1ccc(/C=C/C(=O)NC(=S)N2CCCC(C(N)=O)C2)cc1 (stereo unspecified),-11.2% (inactive),–
Cc1cccn2c(=O)c3cc(C(=O)NCC4CCCO4)c(=N)n(Cc4ccc(F)cc4)c3nc12 (stereo unspecified),-5.22% (inactive),–
CCn1c(=O)cc(OCC(=O)NCCCN2CCN(c3cccc(Cl)c3)CC2)c2ccccc21,-3.73% (inactive),–
Cc1cc(/C=N/NC(=O)c2cccnc2)c(C)n1CC(C)C,-18.2% (inactive),–
COc1ccc(C)cc1NC(=S)N1CCOCC1,-2.62% (inactive),–
Cc1cc(C)c(NC(=O)CN2CCCCCC2)c(C)c1,-15.9% (inactive),–
CC1=C(C(=O)OCC2CCCCC2)C(c2ccc(F)cc2)NC(=O)N1 (stereo unspecified),2.73% (inactive),–
COc1ccccc1OCc1ccc(C(=O)NC(C)c2ccccc2)o1 (stereo unspecified),-3% (inactive),–
COc1cc(/C=C/C(=O)O)cc(S(=O)(=O)Nc2ccccc2C(=O)NCCc2ccccc2)c1OC,-14% (inactive),–
Cc1ccccc1CN1CCNC(=O)C1CC(=O)NCCC1=CCCCC1 (stereo unspecified),1.67% (inactive),–
CC1COc2ccccc2N1C(=O)c1ccc(F)cc1 (stereo unspecified),8.51% (inactive),–
CC(C)(C)OC(=O)NNc1c2ccccc2nc2ccccc12,-22.6% (inactive),–
CCCCCCn1cc(C(=O)O)c(=O)c2cc(F)c(N3CCCCC3)cc21,-9.72% (inactive),–
Cc1cccc(-n2c(C)cc(/C=N/NC(N)=S)c2C)c1,–,2.82 µM (active)
CCOC(=O)c1c(NC(=O)c2ccc(S(=O)(=O)N(C)CC3CCCO3)cc2)sc2c1CC(C)(C)NC2(C)C (stereo unspecified),-4.31% (inactive),–
COc1cc(/C=N/NC(=O)c2cccnc2)ccc1OC(=O)c1cccc(Br)c1,-17.9% (inactive),–
CN1CCN(C(=O)CCc2nc(-c3ccc(Cl)cc3)no2)CC1,20.9% (inactive),–
COc1ccc(OC)c(NC(=O)CN(C)CCOc2ccc(Br)cc2)c1,-7.46% (inactive),–
